Screening results deposited in PubChem BioAssay by National Center for Advancing Translational Sciences (NCATS).
A selection: hits, their analogues and other compounds. The true share with any hit is near 19%.
DT40 TDP1 CPT = growth inhibition of DT40 Tdp1-/-;hTDP1 cells with camptothecin (screen for TDP1 inhibitors); hit rate 12% among 420,000; chicken DT40 Tdp1-/-;hTDP1 cells + 20 nM CPT, ATP luminescence, 48 h; Potency, µM (doses to about 46.2 µM), actives largely listed as inhibitors; further: nearly all actives have a fitted effect of over 55% in size
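Cell growth measured by CellTiter-Glo luminescence after a minimum 48 h, 37 C compound exposure with 20 nM CPT in Tdp1-knockout DT40 cells stably expressing hTDP1, seeded 400/well; qHTS titration format.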
HT1080NT lethal = kills 2HG-producing HT-1080-NT fibrosarcoma cells | HT-1080-NT fibrosarcoma viability, CellTiter-Glo ATP luminescence, 48 h | Potency, µM (titrated, usually from 46.1 µM), usual class: cytotoxic | hit rate 1.6% among 360,000 | AID 686970;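 further: NT is the 2HG producing partner of a matched IDH1 knockdown line; nearly all actives have a fitted effect of over 55% in size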
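HT-1080-NT; 750 cells/well; 5% FBS RPMI; 48 h compound, 37 degrees C; CellTiter-Glo luminescence; curve fitting and curve-class assignment.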
DT40 TDP1 no CPT = qHTS for Inhibitors of human tyrosyl-DNA phosphodiesterase 1 (TDP1): qHTS in cells in absence of CPT; Potency, µM (highest dose often 46.2 µM), most hits filed as inhibitors; DT40 Tdp1-/- hTDP1 cells, no CPT, ATP luminescence, 48 h; AID 686978, 2013; hit rate 15% among 420,000; further: nearly all actives have a fitted effect of over 55% in size
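Chicken DT40 Tdp1-/- cells complemented with human TDP1, screened without camptothecin (DMSO vehicle only), 400 cells/well. Compounds pin-transferred, cells incubated at 37 °C for at least 48 hr. Growth read as ATP-dependent luminescence (CellTiter-Glo, 30 min at RT).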
IL1B secr inh = inhibitors of inflammasome signaling (IL-1 beta secretion) | THP-1 LPS/ATP IL-1B secretion, AlphaLISA, 16 h; stronger effect = lower value | activity change, % at 57.5 µM | hit rate 4.7% among 360,000; in the data active means activity change below about -50%; inconclusive means mostly about -30% to -49%
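Secreted IL-1B measured by AlphaLISA bead assay after 16 h compound exposure of THP-1 cells; compounds (final up to 57.5 uM) added 1 h before LPS (250 ng/mL) and ATP (1.25 mM) stimulation; lower signal means less secretion.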
HT1080 IDH1KD tx = kills HT-1080 cells with IDH1 knockdown. HT-1080 IDH1 knockdown viability, ATP luminescence, 48 h. hit rate 2% among 360,000. Potency, µM (highest dose often 46.1 µM), actives largely listed as cytotoxic. AID 686971
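Luminescent ATP read-out (CellTiter-Glo, 10 min at room temperature) after 48 h compound exposure at 37 °C gave viability of IDH1-knockdown HT-1080 cells. Activity was normalised to DMSO and cell-free wells, then fitted as concentration-response curves.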
Hits are given with their value; 0 = inactive; ? = inconclusive; - = not tested or not shown; [ ] = remark or other dose. Unless noted, the call rests on the fitted dose curve; in most records, active means well fitted curve in the direction sought with a large enough effect; inconclusive means small, poorly fitted or top-dose-only effect, or another doubt; inactive means no such curve, though single readings can be large; an effect the other way counts as inactive or inconclusive.

SMILES	DT40 TDP1 CPT	HT1080NT lethal	DT40 TDP1 no CPT	IL1B secr inh	HT1080 IDH1KD tx
CCOC(=O)c1c(NC(=O)CSc2cn(CCNC(=O)c3ccc(OCC)cc3)c3ccccc23)sc2c1CCCC2	0	-	0	-	-
CCN(Cc1ccccc1)S(=O)(=O)c1cc(C(=O)c2c(N)n(C)c(=O)n(C)c2=O)ccc1OC	?	0	29µM	0	0
CC(C)(C)C(=O)Nc1ccc2c(c1)C(=O)C(=O)c1ccccc1-2	0.708µM	0.794µM	0.708µM	-	0.794µM
CC(NC(=O)/C=C/c1ccc(Br)cc1)c1ccccc1 (configuration not stated)	16.4µM	0	?	0	0
ON=C1c2cc(OCCN3CCCCC3)ccc2-c2ccc(OCCN3CCCCC3)cc21	7.31µM	20.6µM	8.2µM	-97.2	23.1µM
Cc1ccccc1CN1CCN(CC(=O)NCc2ccccc2)C1=O	0	0	0	0	0
COc1ccc2c(c1)[C@H]1[C@H](CO2)[C@H](c2ccccc2)[C@@]2(C)C(=O)N[C@H](C)C(=O)N12	0	0	0	0	0
O=C(CC1C[C@H](C(=O)N2CCOCC2)[C@@]2(CCC3CCCC3)c3[nH]c4ccccc4c3CCN2C1=O)NCc1ccco1 (some centres not stated)	21µM	0	?	?	0
Cc1ccc(S(=O)(=O)N(C)Cc2ccc(C(=O)NN=C3C4CC5CC(C4)CC3C5)cc2)cc1	0	0	0	0	0
O=C(OCc1ccccc1)N1CCC2CC1c1c(Cl)cccc12 (configuration not stated)	?	0	18µM	0	0
Cc1nc(Nc2ccc(F)cc2)[nH]c(=O)c1CCC(C)C	?	?	?	0	?
CN(C)c1cc(-c2ccc(Br)cc2)oc(=O)c1Cl	0	0	?	-51	0
CC(=O)c1ccccc1NC(=O)COC(=O)C1=NN(c2ccccc2)C(=O)CC1	0	0	0	0	0
COc1ccc(-c2n[nH]c(=S)n2-c2ccc3c(c2)OCCO3)cc1	?	0	?	0	0
COc1cc(-c2cc(C(=O)N3CCN(c4ccccn4)CC3)c3ccccc3n2)cc(OC)c1OC	?	0	23µM	?	0
COc1ccc(C(=O)NCCc2ccccc2)cc1OC	0	0	0	0	0
Cc1cc(C)cc(C(=O)NCC(=O)N2CCC(C(N)=O)CC2)c1	0	0	0	0	0
Cc1cn([C@H]2C[C@H](O)[C@@H](/C=C/C(=O)NCCC(C)C)O2)c(=O)[nH]c1=O	0	0	0	0	0
CCOc1c2ccc(C(=O)N[C@H](C)C3CCCCC3)cc2nn1CCOC	1.84µM	0	1.03µM	0	0
CN(C(=O)COC(=O)c1ccccc1NCc1ccco1)c1c(N)n(Cc2ccccc2)c(=O)[nH]c1=O	0	0	0	0	0
c1ccc(-c2noc(CN3CCN(C(c4ccccc4)c4ccccc4)CC3)n2)cc1	0	0	?	-87	0
CC1(C)CC(=O)C(C=NCCN2CCN(C(=S)Nc3ccc(F)cc3)CC2)=C(O)C1	0	?	0	0	0
CC(=O)[C@H]1CC[C@H]2[C@@H]3CC=C4C[C@@H](O)CC[C@]4(C)[C@H]3CC[C@]12C	?	0	?	0	0
CCN(c1ccc(NC(=O)CCc2nc3sc4c(c3c(=O)[nH]2)CCCC4)cc1)C(C)C	29µM	0	23µM	0	?
COc1ccc(NC(=O)c2ccc(COCC(F)(F)F)cc2)cc1OC	0	0	?	0	0
SMILES	DT40 TDP1 CPT	HT1080NT lethal	DT40 TDP1 no CPT	IL1B secr inh	HT1080 IDH1KD tx
CCCCc1nc2ccccc2n2c(-c3ccc(C)cc3)c3c(=O)n(C)c(=O)n(C)c3c12	?	-	12µM	-	-
Cc1ccccc1C(N)=O	0	0	0	0	0
Cc1c(OC(C)C(=O)N2C[C@H]3C[C@@H](C2)c2cccc(=O)n2C3)ccc2c3c(c(=O)oc12)CCCC3 (some centres not stated)	?	0	?	0	0
O=C(NCc1ccccc1Cl)c1ccc(NC2=NC3CS(=O)(=O)CC3S2)cc1 (configuration not stated)	0	0	0	0	0
COC1=C(Nc2ccc(O)cc2)C(=O)c2ccccc2C1=O	4.1µM	10µM	?	-64	23µM
COc1ccc(C(CNC(=O)c2ccc(S(=O)(=O)N3CCCC3)cc2)N2CCOCC2)cc1 (configuration not stated)	0	0	0	0	0
O=C(Nc1c2ccccc2nc2ccccc12)C(Cl)(Cl)Cl	16µM	0	23µM	?	0
Fc1ccc(-c2nnn3c2nc(NCc2ccccc2)c2ccccc23)cc1	0	0	?	0	0
Cc1ccccc1C(=O)N[C@H](C(=O)OCC(=O)NC1CC1)C(C)C	0	0	0	0	0
CCOC(=O)C1(CCOC)CCN(Cc2cccc(OCc3ccccc3)c2)CC1	15µM	0	16µM	0	0
Cc1ccc(NC(=O)C(C)Sc2nnc3n2CCCCC3)cc1S(=O)(=O)N1CCOCC1 (configuration not stated)	0	0	0	0	0
Cc1cc(C)c2c(N)c(C(=O)N/N=C/c3ccccc3)sc2n1	0	?	?	0	0
C=CCNc1ncnc2c1[nH]c1ccc(Cl)cc12	?	0	23µM	-122	0
CN(C)c1ccc(NC(=O)CCN2CCN(c3ccccn3)CC2)cc1	0	0	0	0	0
Cc1nc([N+](=O)[O-])cn1CC(O)c1ccc2c(c1)OCCO2 (configuration not stated)	0	-	0	-	-
O=C(CC(Sc1ccccc1)c1cccs1)c1ccco1 (configuration not stated)	18µM	?	26µM	-70	?
CN(CC(=O)Nc1ccccc1C(F)(F)F)C(=O)COc1ncnc2sccc12	0	0	0	0	0
Cc1ccc(C2Nc3cc(C)c(C)cc3-n3c(-c4ccccc4)c4c(=O)n(C)c(=O)n(C)c4c32)o1 (configuration not stated)	7.3µM	-	9.2µM	-	-
COC(=O)c1ccc(NC2(C#N)C(=O)Nc3ccccc32)cc1 (configuration not stated)	?	0	23µM	0	0
O=C(Nc1ccccc1)Nc1ccc2snnc2c1	?	?	18µM	0	?
